In PubChem BioAssay (EPA / NIEHS) one finds outcome and AC50 data, which are given here for seven compounds.

Records with an inconclusive call do not appear. The source made the active and inactive calls. The calls were made as follows: active = hit-call score of the fitted dose curve at least 0.9, where 1 is the maximum; inconclusive = response in the unintended direction; inactive = score below 0.9.

Usually AC50 stands for the concentration giving half of the maximal activity seen.

In test [1] the target is human Ephrin type-A Receptor 2 (EphA2), EPHA2 (gene 1969) (UniProt P29317). The experiment in a line: NVS_ENZ_hEphA2: NovaScreen (NVS) Enzymatic Assay for human Ephrin type-A Receptor 2 (EphA2) (AID 2283155). In a few lines: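 Cell-free recombinant EphA2 kinase with specific substrate, 1 h, fluorescence with electrophoretic mobility-shift separation of substrate and product. Primary screen at 25 uM in duplicate; hits retested in singleton concentration-response up to 50 uM, referenced to DMSO.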

The target in test [2] is human Ephrin type-A Receptor 1 (EphA1), EPHA1 (gene 2041) (UniProt P21709). Description: NVS_ENZ_hEphA1: NovaScreen (NVS) Enzymatic Assay for human Ephrin type-A Receptor 1 (EphA1) (AID 2283158).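 Also: activity is signal loss versus DMSO meaning EphA1 kinase inhibition.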 The procedure, abridged: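 Cell-free enzymatic assay with recombinant EphA1 and fluorescent substrate; product separated by electrophoretic mobility shift, fluorescence intensity read 1 hour after dosing. Loss of signal versus DMSO baseline; primary duplicate screen at 25 uM, actives followed to 50 uM top concentration.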

In test [3] the target is human Fibroblast Growth Factor Receptor 1 (FGFR1), FGFR1 (gene 2260) (UniProt P11362). Description: NVS_ENZ_hFGFR1: NovaScreen (NVS) Enzymatic Assay for human Fibroblast Growth Factor Receptor 1 (FGFR1) (AID 2283159). The procedure, abridged:
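Cell-free recombinant kinase with fluorescent substrate, product separated by electrophoretic mobility shift; read 1 hour after dosing, loss of signal relative to DMSO. Initial screen in duplicate at 25 uM, actives followed in concentration series.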

The target in test [4] is human Esterase Plasma (ES), BCHE (gene 590) (UniProt P06276). Description: NVS_ENZ_hES: NovaScreen (NVS) Enzymatic Assay for human Esterase Plasma (ES) (AID 2283157). The procedure, abridged: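 Cell-free enzyme assay using esterase extracted from human plasma; colorimetric absorbance read 0.25 hour after dosing. Single-concentration duplicate screen at 25 uM, then concentration-response up to 50 uM; loss of signal scored against DMSO baseline.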

Test [5] deals with human IkappaB Kinase alpha (IKKa), CHUK (gene 1147) (UniProt O15111). Description: NVS_ENZ_hIKKa: NovaScreen (NVS) Enzymatic Assay for human IkappaB Kinase alpha (IKKa) (AID 2283167). In a few lines:
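Cell-free recombinant human IKKa with fluorescent substrate, product separated by electrophoretic mobility shift; read 1 hour after dosing. Primary screen duplicate at 25 uM, actives then concentration-response up to 50 uM; loss of signal relative to DMSO.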

Sequence of human Esterase Plasma (ES), BCHE (gene 590) (P06276 whole entry, looked up): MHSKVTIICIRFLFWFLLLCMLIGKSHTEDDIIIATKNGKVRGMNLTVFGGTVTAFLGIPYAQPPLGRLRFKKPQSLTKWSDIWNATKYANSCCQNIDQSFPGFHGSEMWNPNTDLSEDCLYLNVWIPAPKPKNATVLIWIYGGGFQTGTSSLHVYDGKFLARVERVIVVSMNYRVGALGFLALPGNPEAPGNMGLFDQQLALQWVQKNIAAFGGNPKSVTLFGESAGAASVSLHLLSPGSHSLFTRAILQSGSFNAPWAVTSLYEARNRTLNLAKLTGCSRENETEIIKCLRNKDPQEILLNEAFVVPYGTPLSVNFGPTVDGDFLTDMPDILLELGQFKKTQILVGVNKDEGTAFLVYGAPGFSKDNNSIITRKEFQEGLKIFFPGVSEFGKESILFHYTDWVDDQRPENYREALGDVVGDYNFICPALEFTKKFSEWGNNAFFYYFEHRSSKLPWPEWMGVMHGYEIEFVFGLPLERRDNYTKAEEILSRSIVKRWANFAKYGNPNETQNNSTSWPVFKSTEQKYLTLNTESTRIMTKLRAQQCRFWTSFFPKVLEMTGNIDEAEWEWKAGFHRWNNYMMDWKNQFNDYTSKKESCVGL
Sequence of human Fibroblast Growth Factor Receptor 1 (FGFR1), FGFR1 (gene 2260) (P11362 whole entry, looked up): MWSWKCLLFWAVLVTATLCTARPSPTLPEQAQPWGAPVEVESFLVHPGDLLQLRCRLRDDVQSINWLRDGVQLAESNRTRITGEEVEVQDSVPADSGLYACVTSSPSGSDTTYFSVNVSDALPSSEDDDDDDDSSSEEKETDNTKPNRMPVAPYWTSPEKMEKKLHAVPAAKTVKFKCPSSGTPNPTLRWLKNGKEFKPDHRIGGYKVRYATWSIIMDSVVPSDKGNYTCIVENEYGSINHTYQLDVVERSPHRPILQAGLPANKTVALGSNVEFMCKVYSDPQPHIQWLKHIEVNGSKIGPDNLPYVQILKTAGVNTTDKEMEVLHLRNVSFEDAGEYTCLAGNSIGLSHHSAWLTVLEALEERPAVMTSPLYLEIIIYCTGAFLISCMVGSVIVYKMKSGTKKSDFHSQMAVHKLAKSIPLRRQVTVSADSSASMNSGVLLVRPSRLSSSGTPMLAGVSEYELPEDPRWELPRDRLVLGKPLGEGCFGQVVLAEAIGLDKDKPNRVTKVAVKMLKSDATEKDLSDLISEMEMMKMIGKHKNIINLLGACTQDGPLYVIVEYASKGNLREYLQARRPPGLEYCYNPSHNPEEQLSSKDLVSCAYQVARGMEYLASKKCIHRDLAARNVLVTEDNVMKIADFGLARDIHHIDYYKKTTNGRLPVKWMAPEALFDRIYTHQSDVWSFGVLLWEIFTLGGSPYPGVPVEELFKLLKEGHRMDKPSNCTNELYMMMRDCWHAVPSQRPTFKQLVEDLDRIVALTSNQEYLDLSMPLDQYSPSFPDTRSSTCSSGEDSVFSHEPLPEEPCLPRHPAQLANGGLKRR
Sequence of human Ephrin type-A Receptor 2 (EphA2), EPHA2 (gene 1969) (P29317 whole entry, looked up): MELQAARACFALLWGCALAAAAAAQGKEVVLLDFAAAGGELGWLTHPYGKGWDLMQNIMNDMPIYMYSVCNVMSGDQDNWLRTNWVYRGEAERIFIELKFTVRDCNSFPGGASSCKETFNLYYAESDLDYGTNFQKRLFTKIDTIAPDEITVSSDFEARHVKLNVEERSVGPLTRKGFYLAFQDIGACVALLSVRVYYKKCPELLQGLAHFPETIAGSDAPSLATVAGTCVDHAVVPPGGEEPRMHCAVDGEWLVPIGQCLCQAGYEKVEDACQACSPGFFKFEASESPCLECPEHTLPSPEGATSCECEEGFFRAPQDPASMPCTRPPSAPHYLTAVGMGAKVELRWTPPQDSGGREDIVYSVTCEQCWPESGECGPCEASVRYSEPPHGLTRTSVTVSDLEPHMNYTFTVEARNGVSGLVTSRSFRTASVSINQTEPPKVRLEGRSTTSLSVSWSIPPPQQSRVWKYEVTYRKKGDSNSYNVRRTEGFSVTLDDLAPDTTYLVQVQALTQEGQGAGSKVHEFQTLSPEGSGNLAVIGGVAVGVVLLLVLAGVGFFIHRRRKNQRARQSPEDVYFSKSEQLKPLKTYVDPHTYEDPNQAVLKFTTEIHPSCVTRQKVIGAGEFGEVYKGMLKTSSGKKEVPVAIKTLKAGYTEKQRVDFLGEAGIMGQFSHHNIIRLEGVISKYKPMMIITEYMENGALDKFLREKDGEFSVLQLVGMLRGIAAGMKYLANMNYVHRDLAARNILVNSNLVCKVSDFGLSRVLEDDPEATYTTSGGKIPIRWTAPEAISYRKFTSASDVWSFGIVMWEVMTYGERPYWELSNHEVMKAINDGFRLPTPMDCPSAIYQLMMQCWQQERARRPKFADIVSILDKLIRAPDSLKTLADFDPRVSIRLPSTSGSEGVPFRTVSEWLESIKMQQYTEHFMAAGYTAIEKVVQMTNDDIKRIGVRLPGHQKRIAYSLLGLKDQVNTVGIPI
Sequence of human Ephrin type-A Receptor 1 (EphA1), EPHA1 (gene 2041) (P21709 whole entry, looked up): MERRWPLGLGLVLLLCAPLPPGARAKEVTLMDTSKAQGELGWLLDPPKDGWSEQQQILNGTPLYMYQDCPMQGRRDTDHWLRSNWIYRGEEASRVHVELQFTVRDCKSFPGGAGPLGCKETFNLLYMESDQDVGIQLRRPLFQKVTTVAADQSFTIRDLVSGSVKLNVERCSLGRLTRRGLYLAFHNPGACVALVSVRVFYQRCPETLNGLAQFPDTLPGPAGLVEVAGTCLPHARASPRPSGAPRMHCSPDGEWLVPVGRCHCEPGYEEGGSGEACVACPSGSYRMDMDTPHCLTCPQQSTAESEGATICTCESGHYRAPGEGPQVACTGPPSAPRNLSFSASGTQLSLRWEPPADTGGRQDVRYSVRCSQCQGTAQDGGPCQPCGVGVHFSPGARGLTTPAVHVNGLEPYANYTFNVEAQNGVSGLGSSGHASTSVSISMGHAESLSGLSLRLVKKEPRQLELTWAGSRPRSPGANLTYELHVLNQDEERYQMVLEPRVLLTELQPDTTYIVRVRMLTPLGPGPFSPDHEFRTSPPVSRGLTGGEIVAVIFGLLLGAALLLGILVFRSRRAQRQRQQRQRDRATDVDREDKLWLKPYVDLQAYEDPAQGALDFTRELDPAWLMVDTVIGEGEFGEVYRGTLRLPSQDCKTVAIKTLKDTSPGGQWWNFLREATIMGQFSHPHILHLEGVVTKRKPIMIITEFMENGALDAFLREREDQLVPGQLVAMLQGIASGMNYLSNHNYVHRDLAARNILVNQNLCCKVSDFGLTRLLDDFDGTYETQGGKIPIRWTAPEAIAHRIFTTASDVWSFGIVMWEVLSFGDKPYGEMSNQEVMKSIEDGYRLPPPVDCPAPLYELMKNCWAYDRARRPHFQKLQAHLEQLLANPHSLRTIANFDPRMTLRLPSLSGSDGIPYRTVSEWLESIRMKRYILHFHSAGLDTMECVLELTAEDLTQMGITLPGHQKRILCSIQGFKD
Sequence of human IkappaB Kinase alpha (IKKa), CHUK (gene 1147) (O15111 whole entry, looked up): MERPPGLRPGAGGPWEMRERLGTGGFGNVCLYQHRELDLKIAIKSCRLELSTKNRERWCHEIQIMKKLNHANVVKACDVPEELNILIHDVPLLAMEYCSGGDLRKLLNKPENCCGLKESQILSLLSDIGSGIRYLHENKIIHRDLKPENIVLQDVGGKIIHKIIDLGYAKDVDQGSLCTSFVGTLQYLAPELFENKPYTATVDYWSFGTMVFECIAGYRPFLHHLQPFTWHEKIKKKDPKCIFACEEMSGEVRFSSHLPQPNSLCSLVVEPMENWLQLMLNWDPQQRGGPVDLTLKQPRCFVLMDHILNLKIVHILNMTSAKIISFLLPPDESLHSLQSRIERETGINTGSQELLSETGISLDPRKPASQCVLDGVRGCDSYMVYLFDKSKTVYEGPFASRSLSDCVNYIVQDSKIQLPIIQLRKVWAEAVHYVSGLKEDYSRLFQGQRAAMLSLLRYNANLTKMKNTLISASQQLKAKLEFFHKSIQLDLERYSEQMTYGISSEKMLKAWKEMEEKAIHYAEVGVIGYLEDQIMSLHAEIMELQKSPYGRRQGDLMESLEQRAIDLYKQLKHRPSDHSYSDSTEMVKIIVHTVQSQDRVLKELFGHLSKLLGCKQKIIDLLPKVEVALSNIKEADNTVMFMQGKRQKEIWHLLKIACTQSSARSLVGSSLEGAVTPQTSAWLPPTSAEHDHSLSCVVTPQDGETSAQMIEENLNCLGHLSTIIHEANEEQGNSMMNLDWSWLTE

Regarding `CNC(=O)CSP(=S)(OC)OC`, the compound was classed as inactive in test [1], in test [2] and in test [3].

Take `Oc1cc(Cl)ccc1Oc1ccc(Cl)cc1Cl`: the compound was classed as inactive in test [1] and in test [3].

As to `CC(C)N(C(=O)COc1nnc(C(F)(F)F)s1)c1ccc(F)cc1`, the concentration at half-maximal activity (AC50) in test [4] is 11.8 µM (active).

For `COP(=O)(OC)OC=C(Cl)Cl`, in test [4], the AC50 was 7.13 µM (active).

For the compound `CC(C)OC(=O)Nc1cccc(Cl)c1`, the compound was classed as inactive in test [4].

Regarding `CC(C)(C)C(O)C(Oc1ccc(Cl)cc1)n1cncn1` (stereo not given), the outcome in test [3] was inactive.

`O=C(O)COc1ccc(Cl)cc1Cl`: the compound was called inactive in test [5].
